Screening data deposited in PubChem by National Center for Advancing Translational Sciences (NCATS).
Compounds with a hit are over-represented: about 10% of the library has one in this group of screens.
NPR1 antag: human Npr1 receptor antagonism; Potency, µM (doses to about 46.3 µM), without a hit: at the highest dose activity change, negative = inhibition, hits mostly inhibitors; P16066; actives 1.6% (n = 76,000); AID 1347048; HEK293 hNpr1 GloSensor cGMP, ANP-stimulated luminescence; calls by dose curve; note: % is set by controls: 0 for no effect and ±100 for the full control effect; nearly all actives have a fitted effect of over 60% in size
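HEK293 cells stably expressing human Npr1 and cGMP GloSensor pGS-40F, loaded 2 h with 2% GloSensor reagent, given compound 30 min at room temperature. Luminescence read before and 20 min after 0.1 nM hNppA.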
HEK293 tox: cytotoxic compounds in HEK 293 cells; Potency, µM (titrated, usually from 115 µM), for inactives: at the top dose activity change, negative = cytotoxicity, actives largely listed as inhibitors; HEK 293 viability, ATP luminescence (CellTiter-Glo), 48-72 h; actives 6.6% (n = 94,000); note: % is set by controls: 0 for no effect and ±100 for the full control effect; nearly all actives have a fitted effect of over 60% in size
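Pintool-delivered compounds were incubated with HEK 293 cells (250 cells/well) at 37 degree Celsius for 48 or 72 hr. ATP-dependent luminescence (CellTiter-Glo) then reported remaining viable cells.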
NIH3T3 tox: cytotoxic compounds in NIH 3T3 cells. Potency, µM (doses to about 96.7 µM), for inactives: at the highest dose activity change, negative = cytotoxicity, most hits filed as inhibitors. actives 4.3% (n = 94,000). NIH 3T3 viability, CellTiter-Glo ATP luminescence, 48-72 h; note: % is set by controls: 0 for no effect and ±100 for the full control effect; nearly all actives have a fitted effect of over 55% in size
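Mouse fibroblast NIH 3T3 cells, 400 per well, received compound via pintool and were incubated for 48 or 72 hr prior to CellTiter-Glo ATP luminescence measurement.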
GPT2 inh: GPT2 alanine aminotransferase inhibition; Potency, µM (doses to about 57.7 µM), for the others: top-dose activity change, negative = inhibition, most hits filed as inhibitors; Recombinant GPT2, coupled pyruvate oxidase/HRP Amplex Red fluorescence; Q8TD30; AID 1671188; actives 0.25% (n = 100,000); note: % is set by controls: 0 for no effect and ±100 for the full control effect; nearly all actives have a fitted effect of over 60% in size
Target sequence (Q8TD30 whole entry, looked up): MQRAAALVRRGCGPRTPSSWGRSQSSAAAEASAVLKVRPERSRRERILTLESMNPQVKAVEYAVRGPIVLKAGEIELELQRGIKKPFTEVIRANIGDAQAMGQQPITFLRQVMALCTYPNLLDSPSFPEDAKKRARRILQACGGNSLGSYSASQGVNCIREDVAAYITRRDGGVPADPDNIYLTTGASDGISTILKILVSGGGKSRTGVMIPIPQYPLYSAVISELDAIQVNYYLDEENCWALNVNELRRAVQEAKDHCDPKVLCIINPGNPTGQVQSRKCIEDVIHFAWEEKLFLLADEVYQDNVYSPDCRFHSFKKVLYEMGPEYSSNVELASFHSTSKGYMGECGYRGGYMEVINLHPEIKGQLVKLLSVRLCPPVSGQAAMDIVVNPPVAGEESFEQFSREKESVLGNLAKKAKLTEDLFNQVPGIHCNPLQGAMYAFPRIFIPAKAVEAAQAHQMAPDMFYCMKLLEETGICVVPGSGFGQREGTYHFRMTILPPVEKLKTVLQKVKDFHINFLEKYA
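Recombinant GPT2 (10ng/uL) with 250uM a-KG and 2mM L-alanine, 30 min at room temperature, in HEPES pH 7.5 buffer. Pyruvate detected by pyruvate oxidase/HRP/Amplex Red fluorescence after 30 min in the dark; AOA (50uM) as positive control.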
FLuc inh-1: Photinus pyralis luciferase inhibition. Potency, µM (doses to about 115 µM), most hits filed as inhibitors. purified P. pyralis luciferase, luminescence, biochemical. actives 2.5% (n = 76,000). AID 1347043; note: % is set by controls: 0 for no effect and ±100 for the full control effect; nearly all actives have a fitted effect of over 65% in size
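Purified P. pyralis luciferase (10nM final) in 50mM Tris acetate pH 7.5, 10mM Mg acetate, 0.01% Tween-20, 0.05% BSA with 10uM D-luciferin and 10uM ATP. Compounds titrated qHTS. Luminescence imaged on CCD.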
FLuc SDR -ATP: binders stabilizing firefly luciferase, without ATP. Purified FLuc-C-HiBiT, Nano-Glo HiBiT luminescence, no ATP. Potency, µM (titrated, usually from 32.7 µM), without a hit: at the top dose activation (signal gain), hits mostly activators. AID 1963318. actives 7.8% (n = 1,300). shares compounds with FLuc inh-1; note: nearly all actives have a fitted effect of over 55% in size
FLuc SDR ATP: stabilizes firefly luciferase with ATP present; shares compounds with FLuc inh-1; purified FLuc-C-HiBiT + ATP, HiBiT complementation luminescence; AID 1963319; Potency, µM (series often up to 32.7 µM), inactives show at the highest dose activation (gain of signal), hits mostly activators; actives 8.7% (n = 1,300);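 note: signal reports ligand binding via conformational change of the enzyme rather than luciferase catalysis; % of control where 0% means no effect; nearly all actives have a fitted effect of over 55% in size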
FLuc inh-2: inhibitors of firefly luciferase enzymatic activity | shares compounds with FLuc inh-1 | purified FLuc-C-HiBiT enzyme, luciferin luminescence | Potency, µM (series often up to 32.7 µM), without a hit: at the top dose activity change, negative = inhibition, usual class: inhibitors | actives 42% (n = 1,300) | AID 1963320; note: % is set by controls: 0 for no effect and ±100 for the full control effect; nearly all actives have a fitted effect of over 70% in size
Active calls of the source: *; [ ] = another dose, or the depositor's remark. Unless noted, calls come from the whole dose curve; as a rule, active = well fitted curve in the direction sought with a large enough effect; inconclusive = small, poorly fitted or top-dose-only effect, or another doubt; inactive = no such curve, though single readings can be large; an effect the other way counts as inactive or inconclusive. Potency is the fitted concentration of half-maximal effect.

Cc1ccc(NC(=O)N2CCC(CCNC(=O)C(C)C)CC2)cc1F was read as NPR1 antag 4%, HEK293 tox -6%, NIH3T3 tox -6%, GPT2 inh inactive and FLuc inh-1 inconclusive.
For F[C@@H]1CN(Cc2nccs2)C[C@@H]1OCc1nc2ccncc2[nH]1 the results were NPR1 antag -13%[70.6 µM], HEK293 tox -18%[172 µM], NIH3T3 tox inconclusive, GPT2 inh inactive and FLuc inh-1 inactive.
Screening O=C(c1ccco1)N1CCCCC1c1nc(C2CC2)n[nH]1 (stereo not given) returned NPR1 antag 5%, HEK293 tox 15%, NIH3T3 tox 0%, GPT2 inh -6% and FLuc inh-1 inactive.
O=C(O)CCn1ncc2cc(OCc3ccc(-c4cccc(CO)c4)cc3)ccc21 was read as NPR1 antag -5%[70.6 µM], HEK293 tox -7%[172 µM], NIH3T3 tox inconclusive, GPT2 inh inconclusive, FLuc inh-1 20µM*, FLuc SDR -ATP 0%[49.3 µM], FLuc SDR ATP 1%[49.3 µM] and FLuc inh-2 inconclusive.
O=C(c1ccc(C(F)(F)F)cc1)N1CCn2c(nn(-c3ccc(C(F)(F)F)cc3)c2=O)C1 was read as HEK293 tox inconclusive, NIH3T3 tox inconclusive and GPT2 inh -1%.
Cc1ccc2nc(-c3ccc(NC(=O)C(F)(F)F)cc3)sc2c1 was read as FLuc SDR -ATP 28%, FLuc SDR ATP inconclusive and FLuc inh-2 0.79µM*.
`O=C(O)c1cccc(-c2noc(-c3ccc(C(F)(F)F)cc3)n2)c1` gave FLuc SDR -ATP 7µM*, FLuc SDR ATP 0.0062µM* and FLuc inh-2 0.0035µM*.
`CCOc1ccccc1C1NC(=O)N(CC(=O)Nc2ccc(F)cc2)C2=C1C(=O)OC2` (stereo not given) gave NPR1 antag -12%, HEK293 tox -18%, NIH3T3 tox inconclusive, GPT2 inh -9% and FLuc inh-1 inactive.
For Cc1ccc(-c2cc3c(=O)n(CCNC(=O)c4ccoc4)ccn3n2)cc1C the results were NPR1 antag -12%, HEK293 tox inconclusive, NIH3T3 tox inconclusive, GPT2 inh 1%, FLuc inh-1 7.1µM*, FLuc SDR -ATP 25%, FLuc SDR ATP 17% and FLuc inh-2 inconclusive.
For COc1ccccc1CNC(=O)c1ccc2nc(N3CCCCC3)sc2c1 the results were FLuc SDR -ATP 15%, FLuc SDR ATP 12% and FLuc inh-2 -14%.
Screening Cc1ccc(-c2cc3c(=O)n(CCNC(=O)c4ccc(C)s4)ccn3n2)c(C)c1 returned NPR1 antag 0%, HEK293 tox inconclusive, NIH3T3 tox inconclusive, GPT2 inh inactive, FLuc inh-1 4.5µM*, FLuc SDR -ATP 27%, FLuc SDR ATP inconclusive and FLuc inh-2 7µM*.
Screening COCCN1CCC2(C1)CN(C)c1ccc(C(=O)Nc3ccccc3)cc12 (stereo not given) returned NPR1 antag 6.3µM*, HEK293 tox 79µM*, NIH3T3 tox inconclusive, GPT2 inh 4%[88.5 µM], FLuc inh-1 0.63µM*, FLuc SDR -ATP 4µM*, FLuc SDR ATP inconclusive and FLuc inh-2 1.1µM*.
Screening Cc1noc(-c2cccc(OC3CN(C(=O)NC(C)C)C3)c2)n1 returned NPR1 antag 6%, HEK293 tox 2%, NIH3T3 tox -1%, GPT2 inh -7% and FLuc inh-1 inactive.
Screening Cc1cc(C)cc(OCC(=O)Nc2ccc(-c3nc4ccccc4s3)cc2)c1 returned FLuc SDR -ATP 14%, FLuc SDR ATP 10% and FLuc inh-2 -1%.
O=C1NCCC[C@@H]1NC(=O)[C@@H]1CN(C(=O)c2ccccc2)CCN1C(=O)c1cccc(F)c1 was read as NPR1 antag -1%, HEK293 tox -10%, NIH3T3 tox -22%, GPT2 inh inactive and FLuc inh-1 inactive.
`Cc1ccc(NC(=O)N(C)CC2CCOC2)cc1F` (stereo not given) gave NPR1 antag 4%, HEK293 tox 0%, NIH3T3 tox 5%, GPT2 inh inactive and FLuc inh-1 inactive.
CN1c2cc(C(=O)Nc3cccc(Cl)c3)ccc2C(=O)N2CCCCCC21 (stereo not given) was read as NPR1 antag -24%, HEK293 tox inconclusive, NIH3T3 tox inconclusive, GPT2 inh inactive, FLuc inh-1 10µM*, FLuc SDR -ATP 10%, FLuc SDR ATP 11% and FLuc inh-2 inconclusive.
For COc1ccc(-c2noc(-c3ccc(C)cc3Cl)n2)cc1OC the results were FLuc SDR -ATP 20%, FLuc SDR ATP 12% and FLuc inh-2 inconclusive.
NC(=O)c1cccc(-c2cc3c(cn2)CN(Cc2ccccc2)CCN3)c1 was read as NPR1 antag -2%[70.6 µM], HEK293 tox inconclusive, NIH3T3 tox -20%[138 µM], GPT2 inh 3%[88.5 µM], FLuc inh-1 14µM*, FLuc SDR -ATP 17%[49.3 µM], FLuc SDR ATP 12%[49.3 µM] and FLuc inh-2 inconclusive.
O=C1CC2(CCN(Cc3ccccc3)CC2)Oc2ccccc21 was read as NPR1 antag -18%[70.6 µM], HEK293 tox inconclusive, NIH3T3 tox inconclusive, GPT2 inh inactive and FLuc inh-1 inconclusive.
Cc1cc(F)ccc1NC(=O)c1csc2c1CCC(C)C2 (stereo not given) was read as FLuc SDR -ATP 26%, FLuc SDR ATP 20% and FLuc inh-2 inconclusive.
`CCC(=O)N(C1CCOCC1)C1CCN(S(=O)(=O)c2ccc(CC)cc2)CC1` gave NPR1 antag -6%, HEK293 tox inconclusive, NIH3T3 tox -4%, GPT2 inh 2% and FLuc inh-1 inactive.
`Cc1cccc(CNC(=O)[C@@]23CCCC[C@H]2N(C)C(=O)CC3)c1` gave NPR1 antag -3%, HEK293 tox -2%, NIH3T3 tox -6%, GPT2 inh 1% and FLuc inh-1 inactive.
